Data reported in PubChem BioAssay (NCI).
The panel holds about 83,000 compounds, 20% with a hit somewhere; the sample as a whole holds those more often.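 Testing used 96-well plates and a 48-hour single-concentration exposure. Example: -40 means 40% of the starting cells died.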 The source made the active and inactive calls. The calls were made as follows: active = growth percent below 10; inactive = the rest.

Key:
Test in all cases: NCI-60 one-dose screen, 48 h (100 = growth as untreated, 0 = no growth, -100 = all killed)
NCI-H23 lung = test system: NCI-H23 lung
NCI-H226 lung = test system: NCI-H226 lung
NCI-H322M lung = test system: NCI-H322M lung
HOP-62 NSCLC = test system: HOP-62 NSCLC
NCI-H522 lung = test system: NCI-H522 lung
A549/ATCC NSCLC = test system: A549/ATCC NSCLC
786-0 renal = test system: 786-0 renal
COLO 205 colon = test system: COLO 205 colon
DU-145 prostate = test system: DU-145 prostate
MALME-3M melanoma = test system: MALME-3M melanoma
MDA-MB-231 breast = test system: MDA-MB-231 breast
RXF 393 renal = test system: RXF 393 renal
SF-268 CNS = test system: SF-268 CNS
SF-295 CNS = test system: SF-295 CNS
SF-539 CNS = test system: SF-539 CNS
UACC-257 melanoma = test system: UACC-257 melanoma
M14 melanoma = test system: M14 melanoma
NCI-H460 lung = test system: NCI-H460 lung
HOP-92 NSCLC = test system: HOP-92 NSCLC
K-562 leukemia = conditions: 10 µM unless noted

Measured: growth

CC/C(=C(\c1ccc(O)cc1)c1ccc(OCCNC)cc1)c1ccccc1
active: M14 melanoma; 10 µM -18.8%
inactive: NCI-H23 lung; 1 µM 98.9% | NCI-H23 lung; 10 µM 96.5% | NCI-H226 lung; 1 µM 85.9% | NCI-H226 lung; 10 µM 74.7% | NCI-H322M lung; 1 µM 100% | NCI-H322M lung; 10 µM 102% | HOP-62 NSCLC; 1 µM 97.8% | HOP-62 NSCLC; 10 µM 96.8% | NCI-H522 lung; 1 µM 87.9% | NCI-H522 lung; 10 µM 93% | A549/ATCC NSCLC; 1 µM 93.9% | A549/ATCC NSCLC; 10 µM 88.2% | 786-0 renal; 1 µM 89.7% | 786-0 renal; 10 µM 76.7% | COLO 205 colon; 1 µM 116% | COLO 205 colon; 10 µM 91% | DU-145 prostate; 1 µM 103% | DU-145 prostate; 10 µM 83.6% | MALME-3M melanoma; 1 µM 88.6% | MALME-3M melanoma; 10 µM 91% | MDA-MB-231 breast; 1 µM 96.3% | MDA-MB-231 breast; 10 µM 82.5% | RXF 393 renal; 1 µM 103% | RXF 393 renal; 10 µM 82.4% | SF-268 CNS; 1 µM 104% | SF-268 CNS; 10 µM 79.8% | SF-295 CNS; 1 µM 99.6% | SF-295 CNS; 10 µM 96.4% | SF-539 CNS; 1 µM 93.6% | SF-539 CNS; 10 µM 85.2% | UACC-257 melanoma; 1 µM 95.3% | UACC-257 melanoma; 10 µM 97.2% | M14 melanoma; 1 µM 107%

O=C1Nc2cc(-c3ccc(NS(=O)(=O)c4ccc(-c5ccccc5)cc4)cc3)ccc2/C1=C/c1ccc[nH]1
active: NCI-H23 lung; 10 µM unless noted 4.1% | NCI-H460 lung; 10 µM unless noted 3.38% | NCI-H522 lung; 10 µM unless noted -11.8% | COLO 205 colon; 10 µM unless noted 0.446% | DU-145 prostate; 10 µM unless noted -11.5% | RXF 393 renal; 10 µM unless noted -37.3%
inactive: NCI-H226 lung; 10 µM unless noted 66.5% | NCI-H322M lung; 10 µM unless noted 47.3% | HOP-62 NSCLC; 10 µM unless noted 75.9% | HOP-92 NSCLC; 10 µM unless noted 16.1% | A549/ATCC NSCLC; 10 µM unless noted 10.5% | 786-0 renal; 10 µM unless noted 58.4% | K-562 leukemia 18.8% | MALME-3M melanoma; 10 µM unless noted 50% | MDA-MB-231 breast; 10 µM unless noted 63.9% | SF-268 CNS; 10 µM unless noted 75.8% | SF-295 CNS; 10 µM unless noted 30.9% | SF-539 CNS; 10 µM unless noted 37.4% | UACC-257 melanoma; 10 µM unless noted 58.9% | M14 melanoma; 10 µM unless noted 38%

O=C(c1ccc(Cl)cc1)C1[C@H](c2ccccc2Cl)[C@@H](c2ccccc2)NC12C(=O)Nc1ccc(Br)cc12 (some centres not stated)
active: NCI-H23 lung; 10 µM unless noted -80.5% | NCI-H226 lung; 10 µM unless noted -89.1% | NCI-H322M lung; 10 µM unless noted -47.3% | HOP-62 NSCLC; 10 µM unless noted -88% | NCI-H460 lung; 10 µM unless noted -78.8% | HOP-92 NSCLC; 10 µM unless noted -84.3% | NCI-H522 lung; 10 µM unless noted -73.4% | A549/ATCC NSCLC; 10 µM unless noted -41.7% | 786-0 renal; 10 µM unless noted -67% | COLO 205 colon; 10 µM unless noted -83.3% | DU-145 prostate; 10 µM unless noted -34.7% | K-562 leukemia -43.2% | MALME-3M melanoma; 10 µM unless noted -64.2% | MDA-MB-231 breast; 10 µM unless noted -95.4% | RXF 393 renal; 10 µM unless noted -93.5% | SF-268 CNS; 10 µM unless noted -45.1% | SF-295 CNS; 10 µM unless noted -88.1% | SF-539 CNS; 10 µM unless noted -85.2% | UACC-257 melanoma; 10 µM unless noted -30.7% | M14 melanoma; 10 µM unless noted -88.5%

CC/C(=C(\c1ccc(O)cc1)c1ccc(OCCN(C)C(=O)COCCNC(=O)Cc2ccc3c(c2)CN([C@@H]2CCC(=O)NC2=O)C3=O)cc1)c1ccccc1
inactive: NCI-H23 lung; 1 µM 102% | NCI-H23 lung; 10 µM 86.6% | NCI-H226 lung; 1 µM 77.4% | NCI-H322M lung; 1 µM 77.5% | NCI-H322M lung; 10 µM 37.9% | HOP-62 NSCLC; 1 µM 72% | HOP-62 NSCLC; 10 µM 16.2% | NCI-H460 lung; 1 µM 124% | NCI-H460 lung; 10 µM 106% | NCI-H522 lung; 1 µM 92.2% | NCI-H522 lung; 10 µM 95.3% | A549/ATCC NSCLC; 1 µM 95.7% | A549/ATCC NSCLC; 10 µM 75.2% | 786-0 renal; 1 µM 94% | 786-0 renal; 10 µM 90.6% | COLO 205 colon; 1 µM 72.2% | COLO 205 colon; 10 µM 33.8% | DU-145 prostate; 1 µM 103% | DU-145 prostate; 10 µM 104% | MALME-3M melanoma; 1 µM 24.7% | RXF 393 renal; 1 µM 100% | RXF 393 renal; 10 µM 99.4% | SF-268 CNS; 1 µM 77% | SF-268 CNS; 10 µM 51.8% | SF-295 CNS; 1 µM 103% | SF-295 CNS; 10 µM 81.9% | SF-539 CNS; 1 µM 78.3% | SF-539 CNS; 10 µM 55.1% | UACC-257 melanoma; 1 µM 96.4% | UACC-257 melanoma; 10 µM 95.4% | M14 melanoma; 1 µM 82.1% | M14 melanoma; 10 µM 68.9%
active: NCI-H226 lung; 10 µM 6.46% | HOP-92 NSCLC; 1 µM 8.46% | HOP-92 NSCLC; 10 µM -0.223% | MALME-3M melanoma; 10 µM -13.3% | MDA-MB-231 breast; 1 µM -5.08% | MDA-MB-231 breast; 10 µM -26.3%

O=C1Nc2cc(-c3ccc(NS(=O)(=O)c4ccc(C(F)(F)F)cc4)cc3)ccc2/C1=C/c1ccc[nH]1
active: NCI-H460 lung; 10 µM unless noted 5.56% | NCI-H522 lung; 10 µM unless noted -18.4%
inactive: NCI-H23 lung; 10 µM unless noted 11% | NCI-H226 lung; 10 µM unless noted 49.7% | NCI-H322M lung; 10 µM unless noted 44% | HOP-62 NSCLC; 10 µM unless noted 43.5% | HOP-92 NSCLC; 10 µM unless noted 42.8% | A549/ATCC NSCLC; 10 µM unless noted 18.7% | 786-0 renal; 10 µM unless noted 40.8% | COLO 205 colon; 10 µM unless noted 23.9% | DU-145 prostate; 10 µM unless noted 40.6% | K-562 leukemia 11.4% | MALME-3M melanoma; 10 µM unless noted 63.3% | MDA-MB-231 breast; 10 µM unless noted 66.7% | RXF 393 renal; 10 µM unless noted 25% | SF-268 CNS; 10 µM unless noted 55.5% | SF-295 CNS; 10 µM unless noted 17.6% | SF-539 CNS; 10 µM unless noted 42.4% | UACC-257 melanoma; 10 µM unless noted 26.3% | M14 melanoma; 10 µM unless noted 55.3%

CN(C)c1ccc(/C=C/c2n(Cc3ccc4ccccc4c3)c3ccccc3[n+]2Cc2ccc3ccccc3c2)cc1
active: NCI-H23 lung; 10 µM unless noted -91.4% | NCI-H226 lung; 10 µM unless noted -65.2% | NCI-H322M lung; 10 µM unless noted -90% | HOP-62 NSCLC; 10 µM unless noted -63.3% | NCI-H460 lung; 10 µM unless noted -75.9% | HOP-92 NSCLC; 10 µM unless noted -67.2% | NCI-H522 lung; 10 µM unless noted -69.1% | A549/ATCC NSCLC; 10 µM unless noted -53.4% | 786-0 renal; 10 µM unless noted -72% | COLO 205 colon; 10 µM unless noted -41.7% | DU-145 prostate; 10 µM unless noted -43.3% | K-562 leukemia 2.08% | MALME-3M melanoma; 10 µM unless noted -68% | MDA-MB-231 breast; 10 µM unless noted -80.3% | RXF 393 renal; 10 µM unless noted -74.4% | SF-268 CNS; 10 µM unless noted -59.1% | SF-295 CNS; 10 µM unless noted -98.9% | SF-539 CNS; 10 µM unless noted -95.3% | UACC-257 melanoma; 10 µM unless noted -74.3% | M14 melanoma; 10 µM unless noted -69.2%

COc1ccc(NC(=O)N/N=C/c2c[nH]c3ccccc23)cc1
inactive: NCI-H23 lung; 10 µM unless noted 40% | NCI-H226 lung; 10 µM unless noted 34.7% | NCI-H322M lung; 10 µM unless noted 43.2% | HOP-62 NSCLC; 10 µM unless noted 44.1% | NCI-H460 lung; 10 µM unless noted 14.9% | HOP-92 NSCLC; 10 µM unless noted 69.5% | A549/ATCC NSCLC; 10 µM unless noted 45.6% | 786-0 renal; 10 µM unless noted 44.8% | DU-145 prostate; 10 µM unless noted 27.6% | K-562 leukemia 17.8% | MALME-3M melanoma; 10 µM unless noted 61.9% | MDA-MB-231 breast; 10 µM unless noted 44.7% | RXF 393 renal; 10 µM unless noted 20.2% | SF-268 CNS; 10 µM unless noted 55.7% | SF-295 CNS; 10 µM unless noted 16.4% | UACC-257 melanoma; 10 µM unless noted 72.9% | M14 melanoma; 10 µM unless noted 29.7%
active: NCI-H522 lung; 10 µM unless noted -34.7% | COLO 205 colon; 10 µM unless noted 4.05% | SF-539 CNS; 10 µM unless noted -13.6%
